Assay outcomes from PubChem.
Compounds with a hit are over-represented: about 12% of the library has one in this group of screens.
Sfp PPTase inh = inhibitors of Bacillus subtilis Sfp phosphopantetheinyl transferase. Q9F4F7. Biochemical Sfp PPTase activity, qHTS. Potency, µM, most hits filed as inhibitors. 3.5% of 310,000 active. AID 1490;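 note: the enzyme is Sfp with the accession as filed and its product quenches rhodamine fluorescence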
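Sfp 15 nM + cpd, 15 min RT; start w/ rhodamine-CoA 5 uM, BHQ-2-YbbR 12.5 uM (final); 50 mM Hepes pH 7.6, 10 mM MgCl2, 0.01% NP-40, 0.01% BSA; read 525/598 nm at 0 and 30 min.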
BAZ2B inh = inhibitors of human BAZ2B bromodomain | AlphaScreen BAZ2B-H3K14Ac peptide displacement | 4.4% of 360,000 active | Potency, µM (top dose mostly 114 µM), most hits filed as inhibitors | Q9UIF8 | AID 504333; note: nearly all actives have a fitted effect of over 60% in size
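AlphaScreen luminescence quantifies BAZ2B engagement of H3K14Ac peptide; the protein and biotinylated peptide are both at 50 nM final, buffer PBS pH 7.4 with 0.01% Tween-20, all steps at room temperature.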
G9a block = inhibitors of human histone lysine methyltransferase G9a; Q96KQ7; 8.8% of 350,000 active; Potency, µM (highest dose often 102 µM), most hits filed as inhibitors; AID 504332; G9a H3K9 monomethylation, AlphaScreen, 2 h; note: nearly all actives have a fitted effect of over 75% in size
Target sequence (Q96KQ7 913-1193 limits assumed): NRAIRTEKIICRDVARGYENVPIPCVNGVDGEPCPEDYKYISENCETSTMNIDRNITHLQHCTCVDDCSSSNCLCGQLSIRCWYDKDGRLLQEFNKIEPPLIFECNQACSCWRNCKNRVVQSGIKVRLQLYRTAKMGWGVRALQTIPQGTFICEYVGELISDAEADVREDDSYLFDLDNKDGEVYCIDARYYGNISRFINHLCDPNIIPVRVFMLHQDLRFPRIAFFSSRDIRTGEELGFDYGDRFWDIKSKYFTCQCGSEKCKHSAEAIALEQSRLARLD
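Compounds were preincubated with 20 nM G9a for 15 min, after which biotinylated H3K9 peptide (500 nM) and SAM (20 uM) started a 2 h room-temperature reaction. Monomethylated product was quantified by antibody-based AlphaScreen chemiluminescence.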
JMJD2A Tudor = blocks the human JMJD2A Tudor domain; O75164; AID 504339; AlphaScreen JMJD2A-Tudor / H3K4me3 peptide binding; Potency, µM (highest dose often 114 µM), hits mostly inhibitors; 4.4% of 390,000 active; note: nearly all actives have a fitted effect of over 50% in size
HP1b binding inh = HP1-beta chromodomain-methylated histone interaction inhibition; 0.56% of 390,000 active; Potency, µM (highest dose often 114 µM), most hits filed as inhibitors; AID 540317; AlphaScreen HP1-beta / biotin-H3K9me3 peptide binding; note: nearly all actives have a fitted effect of over 70% in size
Target sequence (P83916 whole entry, looked up): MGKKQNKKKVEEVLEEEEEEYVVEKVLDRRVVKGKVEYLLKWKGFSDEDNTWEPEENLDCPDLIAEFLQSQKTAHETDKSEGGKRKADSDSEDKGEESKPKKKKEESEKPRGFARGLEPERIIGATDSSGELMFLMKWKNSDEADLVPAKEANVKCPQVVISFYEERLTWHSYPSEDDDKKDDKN
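AlphaScreen: HP1-beta (50 nM) preformed 30 min with biotin-H3(1-18)K9me3 peptide (50 nM) in PBS pH 7.4, 0.01% Tween-20. Compound added for 30 min at RT, then streptavidin donor/nickel chelate acceptor beads (10 ug/mL) for 30 min.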
Large screens that a line does not name were inactive. Calls come from the whole dose curve; as a rule, active = well fitted curve in the direction sought with a large enough effect; inconclusive = small, poorly fitted or top-dose-only effect, or another doubt; inactive = no such curve, though single readings can be large; an effect the other way counts as inactive or inconclusive.

CN1C(=O)C(O)(CC(=O)/C=C/c2ccco2)c2ccccc21 (stereo not given)	Sfp PPTase inh 25µM, G9a block inconclusive
COc1ccc(OCc2ccc(-c3nc(C#N)c(NCc4ccccc4)o3)o2)cc1	BAZ2B inh inconclusive, G9a block inconclusive, JMJD2A Tudor inconclusive (no result: Sfp PPTase inh)
CN1CCN(S(=O)(=O)c2cccc(C(=O)Nc3cc(C(F)(F)F)ccc3N3CCCCC3)c2)CC1	G9a block 45µM (no result: Sfp PPTase inh)
NC(=O)c1ccccc1NC(=O)CCc1ccccc1	none
CN(C)[C@H]1C(=O)C(C(=O)NCN2CCCC2)=C(O)[C@]2(O)C(=O)C3=C(O)c4c(O)cccc4[C@@](C)(O)[C@H]3C[C@@H]12	G9a block 7.9µM (no result: BAZ2B inh, JMJD2A Tudor, HP1b binding inh)
CSc1nc(-c2ccco2)cc(-c2ccccc2)c1C#N	G9a block 50µM
CCc1ncc(CN2CCCC(C(=O)Nc3cccc(-c4ccc(F)cc4)c3)C2)cn1 (stereo not given)	none
COc1ccc(/C=N/n2cnc3c([nH]c4ccccc43)c2=O)cc1COc1ccccn1	Sfp PPTase inh inconclusive, BAZ2B inh 56.2µM (no result: JMJD2A Tudor, HP1b binding inh)
CCOC(=O)N1CCN(C(=O)c2cc3c(=O)n4ccccc4nc3s2)CC1	none
CS(=O)(=O)C1=C(O)C(=O)N(CCCC(=O)O)C1c1ccccc1F (stereo not given)	JMJD2A Tudor 50µM
COc1cccc(Nc2ncc3ncc(=O)n(C[C@H]4CCCO4)c3n2)c1	none (no result: BAZ2B inh, JMJD2A Tudor, HP1b binding inh)
COc1ccccc1NS(=O)(=O)c1cc(NC(=O)C2CCC2)ccc1N1CCCCC1	Sfp PPTase inh 8.9µM, G9a block 3.5µM, JMJD2A Tudor inconclusive
CCN(c1ccccc1)S(=O)(=O)c1ccc(Cl)c(NC(=O)CSc2nncs2)c1	JMJD2A Tudor 79.4µM
Cc1ccc(/C=N/NC(=O)c2ccc(-c3ccccc3)cc2)o1	none
OC(C#CCN1CCCCC1)c1ccccc1 (stereo not given)	G9a block inconclusive (no result: BAZ2B inh)
CNc1cc(-c2ccccc2C(F)(F)F)ncn1	none (no result: BAZ2B inh, JMJD2A Tudor, HP1b binding inh)
CCCNC(=O)c1nnsc1S(=O)c1ccc(Cl)cc1 (stereo not given)	Sfp PPTase inh 20µM, G9a block 25µM
C=CCC1(O)CC(c2ccco2)NC(c2ccco2)C1CCC (stereo not given)	BAZ2B inh 50µM, G9a block 32µM, JMJD2A Tudor 4.5µM, HP1b binding inh inconclusive
CCOC(=O)N1CCN(C(=O)c2cc(S(=O)(=O)N3CCc4ccccc43)ccc2OC)CC1	none (no result: Sfp PPTase inh)
O=C(O/N=C\c1ccc(N2CCCCC2)c([N+](=O)[O-])c1)c1ccc(Cl)cc1Cl	BAZ2B inh inconclusive, G9a block 40µM, JMJD2A Tudor inconclusive, HP1b binding inh inconclusive
O=C(NCCO)c1ccc2c3n(nc2c1)-c1ccc(Cl)cc1CO3	Sfp PPTase inh 89.1µM
O=C(COC(=O)c1cc([N+](=O)[O-])ccc1N1CCOCC1)Nc1ncc(Cl)cc1Cl	BAZ2B inh 45µM, JMJD2A Tudor inconclusive
CC(C)Oc1ccc(C2NC(=O)c3ccccc3O2)cc1 (stereo not given)	none
Cc1ccc(NC(=O)CN2C(=O)N/C(=C/c3ccco3)C2=O)cc1	Sfp PPTase inh 44.7µM
Cc1cc([N+](=O)[O-])nn1CC(=O)Nc1cccc2nonc12	BAZ2B inh inconclusive, G9a block 56µM
O=C(NCc1ccco1)Nc1ccccc1Cl	none
NC(=S)N/N=C/c1ccc2ccccc2c1	none
Fc1cccc(Nc2c3c(nc4ccccc24)CCC3)c1	none
Cc1oc(C(=O)O)cc1CSCc1ccoc1C(=O)O	BAZ2B inh inconclusive, G9a block 45µM, JMJD2A Tudor inconclusive
Cc1ccc2c(c1)COc1c3ccc(C(=O)N4CCOCC4)cc3nn1-2	none
CCc1nn(CC(=O)NCCCc2ccccc2)c(=O)c2cc3ccccc3n12	none (no result: Sfp PPTase inh)
COc1ccccc1COC(=O)N/C=C/c1ccco1	Sfp PPTase inh inconclusive, BAZ2B inh inconclusive, G9a block 20µM
COC(=O)c1cc(S(=O)(=O)N2CCOCC2)c(Cl)cc1N1CCOCC1	none
CC(=O)C1=C(O)C(=O)N(Cc2cccnc2)C1c1ccc(O)cc1 (stereo not given)	BAZ2B inh 79µM, G9a block 50µM
CC(C)CN1CCC(CN2CCNC(=O)C2=O)CC1	none (no result: Sfp PPTase inh, BAZ2B inh, G9a block)
Cc1cccc(C)c1NC(=O)CSc1nnc(-c2ccco2)c(-c2ccco2)n1	Sfp PPTase inh 11µM, BAZ2B inh 2.5µM, JMJD2A Tudor 25µM, HP1b binding inh 50µM
CCN(CC)c1cc(C)c2ccccc2n1	G9a block 1.12µM, JMJD2A Tudor inconclusive
Cc1nc(SCC(=O)Nc2cccnc2Cl)nc(C)c1C	G9a block 40µM
CCN(CC)c1ccc2c(-c3ccc(S(=O)(=O)O)cc3S(=O)(=O)[O-])c3ccc(=[N+](CC)CC)cc-3oc2c1	Sfp PPTase inh 89.1µM, BAZ2B inh 7.94µM, G9a block 39.8µM, JMJD2A Tudor inconclusive, HP1b binding inh 44.7µM
CC(=O)OCC#CCSc1nnc(-c2cccc(Br)c2)o1	none (no result: Sfp PPTase inh)
CCc1cccc(NS(=O)(=O)c2ccc3c(c2)N(CC(=O)OC)C(=O)CS3)c1	none (no result: Sfp PPTase inh)
COc1ccc(C(C[N+](=O)[O-])c2c(-c3ccccc3)cc3ccccn23)cc1OC (stereo not given)	BAZ2B inh inconclusive, G9a block 10µM
CCOC(=O)CN1CC23C=CC(O2)C(C(=O)NC2CCCC2)C3C1=O (stereo not given)	Sfp PPTase inh inconclusive, G9a block 45µM
COc1cc(C(C[N+](=O)[O-])c2c(C)cc3ccccn23)ccc1O (stereo not given)	Sfp PPTase inh inconclusive, BAZ2B inh 28µM, G9a block 32µM, JMJD2A Tudor inconclusive, HP1b binding inh inconclusive
CC1CCN(C(=S)Nc2ccc(F)cc2)CC1	none
O=C(O)Cn1cc(C(=S)N2CCCCC2)c2ccccc21	Sfp PPTase inh 22.4µM, G9a block 10µM, JMJD2A Tudor inconclusive
Cc1ccc(-c2noc(=O)n2CC(=O)c2ccc(Cl)cc2)cc1	none (no result: G9a block)
COc1ccc(CCNC(=O)Cc2c(C)c3cc4c(C(C)(C)C)coc4c(C)c3oc2=O)cc1OC	none (no result: Sfp PPTase inh)
CC(C)NC(=S)N1CCN(Cc2ccc3c(c2)OCO3)CC1	none
COc1cccc(NC(=S)N(CCc2c(C)[nH]c3ccc(C)cc23)Cc2cccs2)c1	JMJD2A Tudor inconclusive
O=C(NCCN1C(=O)S/C(=C\c2cccnc2)C1=O)C1=NN(c2ccccc2)C(=O)CC1	JMJD2A Tudor 3.5µM
CC(C)Oc1ccc(CNC(=O)C2CCN(C(=O)N3CC(C)Oc4ccccc43)CC2)cc1 (stereo not given)	G9a block inconclusive (no result: Sfp PPTase inh)
CCOC(=O)c1c(CC(C)C)csc1/N=C/C1C(=O)CCCC1=O	Sfp PPTase inh inconclusive, BAZ2B inh inconclusive, G9a block 50µM
CC(Cc1ccccc1)C(=O)NCCc1c[nH]c2ccccc12 (stereo not given)	none (no result: BAZ2B inh, G9a block, JMJD2A Tudor, HP1b binding inh)
CS(=O)(=O)N1CCC2(CCCN(Cc3ccccc3)C2)CC1	none (no result: BAZ2B inh, JMJD2A Tudor, HP1b binding inh)
CC(C)[C@H](NC(=O)c1ccc(Cl)cc1Cl)C(=O)OCc1nc2ccsc2c(=O)[nH]1	none (no result: Sfp PPTase inh, BAZ2B inh, G9a block)
Cc1ccc(C)c(N2CCN(S(=O)(=O)c3cc4c(cc3C)NC(=O)CO4)CC2)c1	none (no result: G9a block)
